PubChem BioAssay (NCI)
Compounds without any hit were thinned out: in the full panel of roughly 83,000, 20% have a hit.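 The endpoint reported here, percent growth, reads 100 for growth as untreated, 0 for no net growth and -100 for all cells dead.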 Unmarked numbers belong to inactive results. The source made the active and inactive calls. How the source made its calls: active means growth percent below 10; inactive means the rest.

How the values were obtained:
Experiment in all cases: NCI-60 one-dose screen, 48 h (100 = growth as untreated, 0 = no growth, -100 = all killed)
Conditions in all cases: 10 µM unless noted
[1] = tested on: SR leukemia
[2] = tested on: RPMI-8226 leukemia
[3] = tested on: OVCAR-8 ovarian
[4] = tested on: OVCAR-5 ovarian
[5] = tested on: OVCAR-4 ovarian
[6] = tested on: SK-OV-3 ovarian
[7] = tested on: IGROV1 ovarian
[8] = tested on: OVCAR-3 ovarian
[9] = tested on: HS 578T breast
[10] = tested on: NCI/ADR-RES ovarian
[11] = tested on: T-47D breast
[12] = tested on: BT-549 breast
[13] = tested on: MDA-MB-435 melanoma
[14] = tested on: SW-620 colon
[15] = tested on: MCF7 breast
[16] = tested on: HCT-116 colon
[17] = tested on: HCC-2998 colon
[18] = tested on: KM12 colon

SMILES	growth [1]	growth [2]	growth [3]	growth [4]	growth [5]	growth [6]	growth [7]	growth [8]	growth [9]	growth [10]	growth [11]	growth [12]	growth [13]	growth [14]	growth [15]	growth [16]	growth [17]	growth [18]
CCc1ccc(-c2ccc(=O)n(-c3ccc(S(N)(=O)=O)cc3)n2)cc1	-11.9% (active)	-29.9% (active)	51.2%	91.6%	74.5%	49.5%	-5.72% (active)	-56.8% (active)	28.6%	1% (active)	33.4%	7.69% (active)	-17.8% (active)	7.19% (active)	30.2%	16.8%	53.9%	13.6%
S=c1[nH]nc(-c2cc3ccc2CCc2ccc(cc2)CC3)n1C1CC1	109%	106%	107%	99.1%	89.4%	113%	101%	108%	101%	103%	97.7%	107%	97.3%	99.8%	90.5%	92.3%	115%	99.6%
CCCC(=O)Oc1ccc(/C(=C(\C)c2ccccc2)c2ccc(OCCN(CC)CC)cc2)cc1	28.2%	55.4%	83.3%	88.7%	86.6%	91.7%	90.7%	94.9%	42.6%	86.7%	46.8%	78.7%	73.3%	84.5%	34.5%	47.8%	83.2%	79.5%
COc1ccc(-n2c(-c3ccccc3)c(-c3ccccc3)c3c(SCC(=O)N/N=C/c4ccc(Cl)cc4)ncnc32)cc1	105%	87.4%	85.3%	98.3%	92%	73%	87.9%	85.9%	93%	87.1%	79.9%	85.2%	98.6%	99%	85%	87.8%	93.2%	89.1%
OB(O)c1cccc(-c2nc3ccc4[nH]ncc4c3c3c2CCCC3)c1F	48.7%	50.7%	52.8%	75.1%	76.4%	-10.7% (active)	41.1%	62.5%	24.9%	53.7%	54.1%	30.2%	44.4%	35.1%	62.5%	20.9%	71.4%	28.7%
C=C1C(=O)O[C@H]2[C@H]1CC/C(Cn1cc(CNC(=O)Cc3cn(C(=O)c4ccc(Cl)cc4)c4ccc(OC)cc34)nn1)=C\CC[C@@]1(C)O[C@@H]21	-28% (active)	-40.2% (active)	-64.2% (active)	58.3%	18.8%	88.9%	-18.7% (active)	-82.3% (active)	24.7%	95.9%	-61.6% (active)	-3.93% (active)	-63.2% (active)	-67.4% (active)	-62.7% (active)	-95% (active)	8.2% (active)	41.9%
Cc1cc(C2=NNC(=O)Cc3cc4c(cc32)OCCO4)cc(C)c1N	27.5%	52.8%	54.8%	75.8%	56.8%	20.2%	44.7%	-28.5% (active)	24.9%	-4.6% (active)	46.1%	30.7%	-12.6% (active)	26.5%	16.7%	20.4%	48.8%	24%
CCCCCCCCC(C)OC(=O)c1nn(C(C)=O)c2ccccc12 (stereo unspecified)	126%	104%	95.7%	104%	99.1%	109%	105%	110%	101%	101%	88.6%	95.4%	101%	103%	90.1%	97%	98%	103%
COc1cc(/C=C/C(=O)c2c(C)nc3ccccc3c2C)ccc1OCCCCOc1cc2c(cc1OC)C(=O)N1CCC[C@H]1C=N2	-25.1% (active)	-61.2% (active)	-7.99% (active)	-59.6% (active)	-20.1% (active)	-50.1% (active)	-100% (active)	-57.1% (active)	39%	43.9%	-64.7% (active)	-64.8% (active)	-34.8% (active)	-62.2% (active)	-86% (active)	-65.9% (active)	-100% (active)	-69.7% (active)
CCN(CC)c1ccc(N=O)cc1	26.5%	91.3%	55.4%	103%	66.7%	96%	15%	28.5%	93%	52%	44.9%	79.7%	66.9%	-61.1% (active)	51.8%	37.9%	86.5%	40.3%
CCOC(=O)/C(C#N)=C1/C(=O)Nc2ccccc21	149%	111%	108%	104%	114%	117%	109%	134%	121%	112%	98.7%	112%	119%	109%	103%	98.4%	109%	112%
CCCCOc1ccc(/C=C2/SC(N3CCOCC3)=NC2=O)cc1OCC	89.5%	95.6%	103%	88.3%	87.6%	-16.1% (active)	89%	115%	104%	94.5%	80.6%	83%	99.6%	96.9%	99.4%	93.2%	109%	98.7%
CNC(=S)NNC(=O)C1CC1	67.5%	98.9%	94.7%	107%	113%	105%	118%	116%	112%	110%	104%	92.1%	114%	112%	96.9%	101%	110%	109%
O=C1/C(=C/c2ccc([N+](=O)[O-])cc2)CN(C(=O)CCN2CCC(=NO)CC2)C/C1=C\c1ccc([N+](=O)[O-])cc1	8.69% (active)	-34.8% (active)	6.6% (active)	-41.3% (active)	-8.21% (active)	17.3%	-21.2% (active)	-59% (active)	22.8%	7.5% (active)	10.1%	-40.7% (active)	-52.1% (active)	-53.2% (active)	-55.4% (active)	-67.4% (active)	-72.2% (active)	-55.3% (active)
O=C(CSC1CCc2ccccc21)N/N=C/c1ccccc1O (stereo unspecified)	17.7%	71.5%	57.3%	78.1%	38.1%	50%	27.4%	20.6%	84.9%	24.1%	40.3%	68.9%	71.7%	52.9%	19.2%	31.5%	66.7%	41%
C=C1C(=O)O[C@@H]2[C@@H]3O[C@@](C)(CC/C=C(\C)CCC[C@@H]2C)[C@H](O)C[C@@H]13	13.7%	7.48% (active)	35%	97.5%	70.1%	92%	42.3%	13.9%	72.1%	37.5%	50.9%	19.1%	19.2%	33.5%	36.3%	-4.01% (active)	97.5%	75.8%
C=C[C@@H]1C[C@H](O)Cc2c(C)cc(C)cc2N1	82.8%	84.7%	98.5%	89.3%	108%	106%	109%	112%	99.9%	97.1%	103%	96.4%	99.3%	99.9%	93.1%	99.9%	94.2%	105%
